This note sets out measurements from PubChem BioAssay.

The structures appear in SMILES notation. The source made the active and inactive calls.

Assay [1] can be described thus: optical density shifts of acrAB sulA E. coli – strain DRC41, OD650, 48 h, E. coli filamentation inducer project, primary screen (AID 1152).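 Note: E. coli MC1000 strain DRC41 lacking acrAB efflux pump and sulA.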 The note with it: higher = more signal, called active from +8 up or from −8 down.
The nature of assay [2]: probe aLefty1 binding on compound microarray – biochemical, small-molecule microarray, 635/667 nm fluorescence, primary screen (AID 1153).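 Note: score merges spot fluorescence with signal-to-noise ratio from the scanned slide images.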 The settings on record: higher = more signal.
Assay [3] is described as follows: plasmodial surface anion channel blockers, osmotic lysis – cell-based, P. falciparum Indochina, OD700, 1 h, primary screen (AID 1154). The settings on record: P. falciparum Indochina infected RBC osmotic lysis, higher = more signal, called active from +8 up or from −8 down.
Assay [4] can be described thus: plasmodial surface anion channel blockers, osmotic lysis – cell-based, P. falciparum Indochina, OD700, 2 h, primary screen (AID 1155).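 Note: lysis reports solute entry through the parasite surface anion channel PSAC.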 The note with it: P. falciparum Indochina infected erythrocytes, higher = more signal, called active from +8 up or from −8 down.
Assay [5] can be described thus: changes in parasitized red cell lysis, either direction – P. falciparum Indochina, OD700, 3 h, PSAC antagonist project, primary screen (AID 1156). The settings on record: P. falciparum-infected erythrocytes, osmotic lysis, higher = more signal, called active from +8 up or from −8 down.
A short description of assay [6]: plasmodial surface anion channel blockers, osmotic lysis – cell-based, P. falciparum Indochina, OD700, 18 h, primary screen (AID 1157). The note with it: P. falciparum Indochina infected erythrocytes, osmotic lysis OD700, 18 h; higher = more signal, called active from +8 up or from −8 down.
Assay [7] can be described thus: S6 kinase pathway phospho-S6 level changes – cell-based, A549, cytoblot, luminescence, serum-stimulated, primary screen (AID 1158).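 Note: serum-stimulated A549 lung adenocarcinoma cells; signal is phosphorylated S6 detected by cytoblot immunostaining with HRP secondary.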 The note with it: 5 h, higher = more signal.
The target of assay [8] is NADPH oxidase 2 (Homo sapiens) (UniProt P04839). Briefly: compounds shifting NOX2 Amplex Red fluorescence – cell-based, HEK293-NOX2, PMA-stimulated, NOX inhibitor project, primary screen (AID 1159). Note: test concentration not given here. The settings on record: 45 min, higher = more signal, called active from +8 up or from −8 down.
NADPH oxidase 2 (Homo sapiens), sequence (P04839 whole entry, looked up): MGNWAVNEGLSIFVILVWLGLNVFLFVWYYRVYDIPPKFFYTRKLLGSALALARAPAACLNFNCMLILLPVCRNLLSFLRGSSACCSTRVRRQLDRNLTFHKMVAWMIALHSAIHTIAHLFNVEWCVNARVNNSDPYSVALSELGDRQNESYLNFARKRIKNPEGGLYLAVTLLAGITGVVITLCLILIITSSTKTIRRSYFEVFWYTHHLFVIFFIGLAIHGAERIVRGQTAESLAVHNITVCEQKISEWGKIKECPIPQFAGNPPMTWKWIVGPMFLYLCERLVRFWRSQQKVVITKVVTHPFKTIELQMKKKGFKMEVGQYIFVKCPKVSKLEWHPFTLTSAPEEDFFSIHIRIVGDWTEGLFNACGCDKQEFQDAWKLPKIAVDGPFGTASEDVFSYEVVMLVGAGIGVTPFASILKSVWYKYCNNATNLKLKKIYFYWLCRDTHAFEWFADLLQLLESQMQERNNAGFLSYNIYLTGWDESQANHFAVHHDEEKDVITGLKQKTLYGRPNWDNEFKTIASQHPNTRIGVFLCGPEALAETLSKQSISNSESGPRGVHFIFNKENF
Assay [9] deals with NADPH oxidase 4 (Homo sapiens) (UniProt Q9NPH5). As to the kind of experiment: compounds shifting NOX4 Amplex Red fluorescence – cell-based, HEK293-NOX4, tetracycline-induced, NOX inhibitor project, primary screen (AID 1160). The note with it: HEK293-NOX4, Amplex Red H2O2 fluorescence, 45 min; higher = more signal, called active from +8 up or from −8 down.
NADPH oxidase 4 (Homo sapiens), sequence (Q9NPH5 whole entry, looked up): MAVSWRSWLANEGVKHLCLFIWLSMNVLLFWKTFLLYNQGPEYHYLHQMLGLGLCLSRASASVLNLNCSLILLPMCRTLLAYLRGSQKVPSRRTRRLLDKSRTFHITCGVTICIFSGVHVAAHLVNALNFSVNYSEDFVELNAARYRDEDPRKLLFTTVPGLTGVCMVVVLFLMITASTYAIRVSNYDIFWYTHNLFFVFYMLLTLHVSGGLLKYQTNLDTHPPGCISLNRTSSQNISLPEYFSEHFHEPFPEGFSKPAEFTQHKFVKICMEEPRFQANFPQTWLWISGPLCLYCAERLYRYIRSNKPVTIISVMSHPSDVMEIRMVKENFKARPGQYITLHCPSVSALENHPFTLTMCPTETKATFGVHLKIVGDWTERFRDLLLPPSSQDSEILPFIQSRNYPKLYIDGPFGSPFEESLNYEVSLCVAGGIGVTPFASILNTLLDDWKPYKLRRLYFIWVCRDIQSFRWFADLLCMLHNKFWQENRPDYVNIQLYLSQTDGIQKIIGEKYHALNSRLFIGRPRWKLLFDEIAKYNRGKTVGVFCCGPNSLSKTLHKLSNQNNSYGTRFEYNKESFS
The target of assay [10] is NADPH oxidase 5 (Homo sapiens) (UniProt Q96PH1). Briefly: compounds shifting NOX5 Amplex Red fluorescence – cell-based, HEK293-NOX5, NOX inhibitor project, primary screen (AID 1161). The settings on record: HEK293-NOX5, ionomycin, 45 min, higher = more signal.
NADPH oxidase 5 (Homo sapiens), sequence (Q96PH1 whole entry, looked up): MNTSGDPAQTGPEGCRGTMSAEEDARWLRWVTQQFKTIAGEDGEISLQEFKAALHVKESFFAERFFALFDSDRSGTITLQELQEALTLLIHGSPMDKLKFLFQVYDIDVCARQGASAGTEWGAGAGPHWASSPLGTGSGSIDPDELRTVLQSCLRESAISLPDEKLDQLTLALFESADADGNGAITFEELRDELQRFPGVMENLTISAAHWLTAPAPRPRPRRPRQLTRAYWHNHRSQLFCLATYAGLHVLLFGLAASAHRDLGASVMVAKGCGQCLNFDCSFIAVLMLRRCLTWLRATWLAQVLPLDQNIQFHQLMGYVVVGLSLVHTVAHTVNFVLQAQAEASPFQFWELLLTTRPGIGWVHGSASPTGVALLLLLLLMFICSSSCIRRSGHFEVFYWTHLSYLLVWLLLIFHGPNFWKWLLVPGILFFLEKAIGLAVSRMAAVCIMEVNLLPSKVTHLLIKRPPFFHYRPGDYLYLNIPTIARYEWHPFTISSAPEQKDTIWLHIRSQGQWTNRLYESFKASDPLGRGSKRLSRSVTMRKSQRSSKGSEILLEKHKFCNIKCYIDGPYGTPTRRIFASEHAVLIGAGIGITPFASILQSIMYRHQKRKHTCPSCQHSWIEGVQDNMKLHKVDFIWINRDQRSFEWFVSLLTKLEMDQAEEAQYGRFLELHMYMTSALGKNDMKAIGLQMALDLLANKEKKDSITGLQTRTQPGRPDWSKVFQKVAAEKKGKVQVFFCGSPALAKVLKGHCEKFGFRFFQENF

For the molecule `COc1ccc(C(=O)Nc2ccc(CN3C(=O)[C@]4(O[C@H](CC(=O)N(CCO)Cc5ccccc5)[C@@H]([Si](C)(C)c5ccc(OC)cc5)[C@@H]4C)c4ccccc43)cc2)cc1`, the z-score is 0.863 (inactive) in [1]; 4.94 (inactive) in [3]; 1.89 (inactive) in [4]; 0.439 (inactive) in [5]; 1.02 (inactive) in assay [6]; 0.383 in assay [7]. The z-score in assay [8] was 0.658 (inactive); in assay [9], 0.801 (inactive); in assay [10] it was 3.23. In assay [2], the composite z-score was -0.142.

For `COc1ccc([Si](C)(C)[C@H]2[C@H](CC(=O)N3CCC[C@H]3CO)O[C@@]3(C(=O)N(C)c4ccccc43)[C@@H]2C)cc1`, the z-score in assay [1] was -0.716 (inactive); in assay [3] it was 0.577 (inactive); in assay [4] it was 0.225 (inactive); in assay [5], -0.0347 (inactive); in assay [6], 0.423 (inactive); in assay [7] it was -0.0454. Moreover, the z-score is 1.4 (inactive) in [8], 1.46 (inactive) in [9] and 1.86 in [10]. In addition, the composite z-score in assay [2] is -0.0143.

Consider `C=CCOC(=O)[C@H]1[C@@H]2C(=O)O[C@@H](c3ccccc3)[C@@H](c3ccccc3)N2[C@@H](c2ccc(OCCOC(=O)[C@H]3C[C@H]4C(=O)NCC(=O)N4[C@H]3c3cccc(OCCO)c3)cc2)[C@]12C(=O)Nc1ccc(I)cc12`, for which the z-score in assay [1] is 0.0133 (inactive); in assay [3] it was 5.17 (inactive); in assay [4] it was 2.48 (inactive); in assay [5], 0.939 (inactive); in assay [6] it was 1.58 (inactive); in assay [7], 0.58. The z-score in assay [8] was 1.71 (inactive); in assay [9], 0.956 (inactive); in [10], 1.4. The molecule also came in with a composite z-score in assay [2] of 1.31.

As to `Cc1ccc(S(=O)(=O)N2[C@@H](c3ccccc3)C(C(=O)O)=CC[C@H]2c2ccc(F)cc2)cc1`, the z-score in assay [1] was -0.232 (inactive); in assay [3] it was 2.05 (inactive); in assay [4] it was 0.706 (inactive); in [5], 1.1 (inactive); in assay [6], 0.66 (inactive); in [7] it was -0.0796. Besides, the z-score in assay [8] was 0.0361 (inactive); in assay [9], 0.605 (inactive); in assay [10] it was 0.953. In assay [2], this molecule displayed a composite z-score of 0.214.

`COC(=O)[C@@]1(Cc2ccc(F)cc2)[C@@H]2C(=CC(=O)[C@H]2CC(=O)C(=O)N2CCCC2)CN1C(=O)c1ccccc1`: the z-score was -1.18 (inactive) in assay [1]; 3.94 (inactive) in assay [3]; -0.607 (inactive) in assay [4]; -2.12 (inactive) in [5]; -1.03 (inactive) in [6]; 1.84 in [7]. Also, the z-score in assay [8] is -3.72 (inactive); in assay [9], -5.14 (inactive); in assay [10] it was -4.38. In addition, the composite z-score in [2] came to 1.45.

Regarding `C=C(C(=O)CC[C@@H](OC(=O)c1ccccc1-c1ccccc1C(=O)O)c1ccc(OCCO)cc1)C(C)C`, the z-score in assay [1] was -0.383 (inactive); in assay [3], 13.6 (active); in assay [4], 1.37 (inactive); in assay [5], 1.2 (inactive); in assay [6], 0.405 (inactive); in assay [7], -0.26. Besides, the z-score in [8] is 1.43 (inactive); in assay [9] it was 0.123 (inactive); in assay [10] it was -1.3. The composite z-score in assay [2] stood at 0.312.

Turning to `O=C1O[C@@H](c2ccccc2)[C@@H](c2ccccc2)N2[C@@H](c3ccccc3OCCO)[C@]3(C(=O)Nc4ccc(C#CC5(O)CCCCCC5)cc43)[C@@H](C(=O)N3CCCCCCC3)[C@H]12`, the z-score in [1] is 0.177 (inactive); in [3] it was 1.14 (inactive); in assay [4], -0.256 (inactive); in assay [5], 0.786 (inactive); in [6], -1.64 (inactive); in [7] it was 1.76. Also, the z-score was -0.21 (inactive) in assay [8], -0.596 (inactive) in assay [9] and 0.147 in [10]. In addition, the composite z-score in assay [2] turned out to be 3.07.

For the molecule `C=C(CCCC)C(=O)CC[C@@H](OC(C)=O)c1ccc(OCCO)cc1`, the z-score was 0.0142 (inactive) in assay [1]; 7.67 (inactive) in assay [3]; 1.16 (inactive) in [4]; 0.888 (inactive) in assay [5]; 0.455 (inactive) in [6]; -0.222 in [7]. In addition, the z-score in [8] was -1.4 (inactive); in assay [9] it was -1.4 (inactive); in [10] it was -1.87. In addition, the composite z-score in [2] was 0.0533.

For `[N-]=[N+]=NCc1ccccc1C[C@]1(C(=O)N2CCCCC2)COC(c2ccc(OCCCO)cc2)=N1`, the z-score in assay [1] is 2.89 (inactive); in assay [3], 29.2 (active); in [4], 19.5 (active); in assay [5], 4.13 (inactive); in assay [6] it was 2.11 (inactive); in [7], -0.305. In addition, the z-score in assay [8] was -1.66 (inactive); in assay [9], 0.0299 (inactive); in [10] it was -1.38. The molecule further returned a composite z-score in [2] of -0.543.

`Cc1ccc(S[C@]2(C(=O)NCc3ccccc3)CC(=O)N(Cc3ccccc3Cl)[C@@H]2c2ccc(CO)cc2)cc1`: the z-score in assay [1] was -0.71 (inactive); in assay [3] it was 3.22 (inactive); in assay [4], 0.328 (inactive); in [5] it was 2.98 (inactive); in assay [6] it was 0.254 (inactive); in [7], -0.121. Besides, the z-score in assay [8] was -0.703 (inactive); in assay [9], -0.666 (inactive); in [10], -0.778. This molecule also registered a composite z-score in [2] of -0.0536.

On to `C[C@H]1C2[C@H](Cc3ccccc3)NC(=O)[C@]23C(=O)N[C@@H](Cc2ccccc2)C(=O)N2CCC[C@H]2C(=O)NC/C=C/CC/C=C/C3[C@@H]2O[C@]12C` (stereo not given in full), for which the z-score in assay [1] was -0.488 (inactive); in assay [3], 1.13 (inactive); in [4] it was 0.186 (inactive); in assay [5] it was 0.0233 (inactive); in assay [6], 0.599 (inactive); in assay [7] it was -0.191. Also, the results for the z-score in [8], in assay [9] and in assay [10] were 1.25 (inactive), 1.11 (inactive) and 1.25, respectively. Further, in assay [2], the composite z-score was determined as 0.32.

For `O=C1NC(=O)C2C1C=CC(C(O)C1CCCCC1)N2Nc1ccccn1` (stereo not given), the z-score is -1.72 (inactive) in [1]; 0.188 (inactive) in assay [3]; 0.567 (inactive) in assay [4]; -0.489 (inactive) in [5]; 0.433 (inactive) in assay [6]; -0.621 in [7]. In addition, the z-score was -1.2 (inactive) in assay [8], -3.29 (inactive) in [9] and -2.69 in assay [10]. Also, the composite z-score in assay [2] is -0.0779.
